Drawing on PubChem BioAssay (EPA / NIEHS), this text covers outcome for 39 molecules.

SMILES strings stand for the structures. Inconclusive results are not listed. Calls of active or inactive are those of the source. Rule for the calls: active = hit-call score of the fitted dose curve at least 0.9, where 1 is the maximum; inconclusive = response in the unintended direction; inactive = score below 0.9.

System in one experiment: not listed separately
The experiment can be described thus: TOX21_p53_BLA_p4_viability: Viability Assessment in the Tox21 HCT-116 p53 Agonism Beta-lactamase Assay, Phase 4 (AID 2283597).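 Note: hits lower the luminescence signal meaning cytotoxicity.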 The method, boiled down:
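4000 HCT116 cells per well; 5 h attachment; compounds from DMSO, 217-fold dilution; 16 h at 37C. Then CCF4-AM, 2 h RT, followed by CellTiter-Glo, 30 min RT, luminescence. Decrease = cytotoxicity.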
For `Nc1c(Cl)cc(Cl)cc1Cl`, the molecule was classed as inactive. The same measure, in the same setting: the result for `O=C(O)/C=C/c1cnc[nH]1` reads “inactive”; that for `CC(C(=O)O)c1ccc2c(c1)CC(=O)c1ccccc1S2` (stereo not drawn), “inactive”. Same read-out and setting: the result for `CC(=O)CC(=O)Nc1ccc(S(=O)(=O)O)cc1` reads “inactive”; that for `C=COCCCCO`, “inactive”; that for `Cc1onc(-c2c(Cl)cccc2Cl)c1C(=O)N[C@@H]1C(=O)N2[C@@H]1SC(C)(C)[C@@H]2C(=O)O`, “inactive”.

On to `Fc1ccccc1-c1ccccc1`, for which the call was inactive. On the same count and under the same terms, the result for `O=C1CCCc2ccccc21` reads “inactive”; that for `CCC(=O)CC`, “inactive”; that for `CN1CCN(C2=Nc3ccccc3Oc3ccc(Cl)cc32)CC1`, “inactive”. With `ClCCl`, the molecule was classed as inactive. As to `Cc1c(O)cc2c(c1C)O[C@](C)(CCC[C@H](C)CCC[C@H](C)CCCC(C)C)CC2`, the result was inactive. On the same count and under the same terms, the result for `C=CC(=O)CC` reads “inactive”. Still for that read-out and setting: the result for `CCCCCCCC/C=C\CCCCCCCC(=O)OCCOC(=O)CCCCCCC/C=C\CCCCCCCC` reads “inactive”. Turning to `Oc1cc(O)cc(O)c1`, the result was inactive.

In the case of `Cc1ccc(C=O)cc1C`, the molecule was called inactive.

With `COc1ccc(CCNCC(O)COc2cccc(C)c2)cc1OC` (stereo not drawn), the result was inactive. Take `CCCCC(=O)O[C@]1(C(=O)CO)CC[C@H]2[C@@H]3CCC4=CC(=O)CC[C@]4(C)[C@H]3[C@@H](O)C[C@@]21C`: the call was inactive.

On to `C[C@H]1c2cccc(O)c2C(O)=C2C(=O)[C@]3(O)C(O)=C(C(N)=O)C(=O)[C@@H](N(C)C)[C@@H]3[C@@H](O)[C@@H]21`, for which the call was inactive. Same read-out and setting: the result for `COC(=O)N[C@H](C(=O)N[C@@H](Cc1ccccc1)[C@@H](O)CN(Cc1ccc(-c2ccccn2)cc1)NC(=O)[C@@H](NC(=O)OC)C(C)(C)C)C(C)(C)C` reads “inactive”; that for `CCN(CC)CCNC(=O)c1cc(S(C)(=O)=O)ccc1OC`, “inactive”. On the same count and under the same terms, the result for `CCCCCCCCCCCc1ccccc1` reads “inactive”; that for `Cc1cccc(C)c1NC(=O)CN1CCCC1`, “inactive”. Consider `CCN(CCCc1ccccc1)CCCc1ccccc1`, for which the call was inactive. Regarding `Nc1ccc([N+](=O)[O-])c(N)c1`, the result was inactive. In the case of `CC(CN1c2ccccc2Sc2ccc(S(=O)(=O)N(C)C)cc21)N(C)C` (stereo not drawn), the molecule was called inactive. The same measure, in the same setting: the result for `O=C(NNCS(=O)(=O)O)c1ccncc1` reads “inactive”; that for `C=CCC=CC`, “inactive”. For the molecule `CN1CCC(=C2c3ccccc3CCc3sccc32)CC1`, the outcome was inactive. Same read-out and setting: the result for `C=CC(=O)NC(C)C` reads “inactive”; that for `CS(=O)(=O)NC(=O)CCC/C=C\C[C@H]1C(=O)C[C@@H](O)[C@@H]1/C=C/[C@H](O)COc1ccccc1`, “inactive”.

For `CCCCOCCCC`, the call was inactive.

Take `NC(=O)[C@@H]1C[C@]2(NC(=O)NC2=O)c2cc(F)ccc2O1`: the molecule was classed as inactive.

Turning to `CC(=O)[C@@]1(O)CC[C@H]2[C@@H]3C=C(Cl)C4=CC(=O)[C@@H]5C[C@@H]5[C@]4(C)[C@H]3CC[C@@]21C`, the molecule was called inactive. On the same count and under the same terms, the result for `C[N+](C)(C)CC(O)CCl` (stereo not drawn) reads “inactive”; that for `C=CCCCCCCCCCCC`, “inactive”; that for `O=C(O)C=Cc1ccc(C=CC(=O)O)cc1`, “inactive”. Still for that read-out and setting: the result for `CC(C(=O)O)c1ccc(CC2CCCC2=O)cc1` (stereo not drawn) reads “inactive”; that for `Cc1ccc(C(=O)Nc2ccc(S(=O)(=O)O)c3cc(S(=O)(=O)O)cc(S(=O)(=O)O)c23)cc1NC(=O)c1cccc(NC(=O)Nc2cccc(C(=O)Nc3cc(C(=O)Nc4ccc(S(=O)(=O)O)c5cc(S(=O)(=O)O)cc(S(=O)(=O)O)c45)ccc3C)c2)c1`, “inactive”.

The target of the next experiment is Cellular tumor antigen p53 (Homo sapiens) (UniProt P04637). Nature of the experiment: TOX21_p53_BLA_p5_ratio: Tox21 HCT-116 p53 Agonism Beta-lactamase Assay, Ratio, Phase 5 (AID 2283599). The gist of the method: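 Beta-lactamase reporter ratio (blue 460 nm over green 530 nm, 405 nm excitation) after 2 h CCF4-AM loading, in HCT-116 cells exposed 16 h at 37 C to compounds pinned at 217-fold dilution. Increases relative to DMSO baseline scored.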
Cellular tumor antigen p53 (Homo sapiens), sequence (P04637 whole entry, looked up): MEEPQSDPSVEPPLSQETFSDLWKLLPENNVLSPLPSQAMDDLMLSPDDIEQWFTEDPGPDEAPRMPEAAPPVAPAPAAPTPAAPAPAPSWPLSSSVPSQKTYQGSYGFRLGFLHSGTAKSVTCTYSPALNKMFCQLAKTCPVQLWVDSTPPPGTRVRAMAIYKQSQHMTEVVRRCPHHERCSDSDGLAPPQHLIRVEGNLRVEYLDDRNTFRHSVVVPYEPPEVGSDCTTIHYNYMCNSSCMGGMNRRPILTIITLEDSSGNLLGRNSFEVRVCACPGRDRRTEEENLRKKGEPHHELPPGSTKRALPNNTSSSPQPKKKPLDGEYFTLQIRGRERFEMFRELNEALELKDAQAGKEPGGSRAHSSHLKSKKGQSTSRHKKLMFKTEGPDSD
Consider `Nc1c(Cl)cc(Cl)cc1Cl`, for which the result was inactive. Still for that read-out and setting: the result for `CC(=O)CC(=O)Nc1ccc(S(=O)(=O)O)cc1` reads “inactive”. On the same count and under the same terms, the result for `C=COCCCCO` reads “inactive”; that for `Fc1ccccc1-c1ccccc1`, “inactive”. Turning to `O=C1CCCc2ccccc21`, the outcome was inactive. Same read-out and setting: the result for `ClCCl` reads “inactive”; that for `Cc1c(O)cc2c(c1C)O[C@](C)(CCC[C@H](C)CCC[C@H](C)CCCC(C)C)CC2`, “inactive”; that for `C=CC(=O)CC`, “inactive”. For `Oc1cc(O)cc(O)c1`, the outcome was inactive. Same read-out and setting: the result for `Cc1ccc(C=O)cc1C` reads “inactive”; that for `COC(=O)N[C@H](C(=O)N[C@@H](Cc1ccccc1)[C@@H](O)CN(Cc1ccc(-c2ccccn2)cc1)NC(=O)[C@@H](NC(=O)OC)C(C)(C)C)C(C)(C)C`, “inactive”. Same read-out and setting: the result for `CCN(CC)CCNC(=O)c1cc(S(C)(=O)=O)ccc1OC` reads “inactive”; that for `Cc1cccc(C)c1NC(=O)CN1CCCC1`, “inactive”. On the same count and under the same terms, the result for `O=C(NNCS(=O)(=O)O)c1ccncc1` reads “inactive”; that for `CS(=O)(=O)NC(=O)CCC/C=C\C[C@H]1C(=O)C[C@@H](O)[C@@H]1/C=C/[C@H](O)COc1ccccc1`, “inactive”. Consider `NC(=O)[C@@H]1C[C@]2(NC(=O)NC2=O)c2cc(F)ccc2O1`, for which the result was inactive. The same measure, in the same setting: the result for `C=CCCCCCCCCCCC` reads “inactive”. The same measure, in the same setting: the result for `CC(C(=O)O)c1ccc(CC2CCCC2=O)cc1` (stereo not drawn) reads “inactive”.

System in a further experiment: not listed separately
Nature of the experiment: TOX21_p53_BLA_p5_viability: Viability Assessment in the Tox21 HCT-116 p53 Agonism Beta-lactamase Assay, Phase 5 (AID 2283600). The gist of the method: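 Decreased CellTiter-Glo luminescence denotes lost viability. Exposure: 16 h at 37C, 5% CO2, with compounds from DMSO stocks diluted 217-fold in wells of 4000 cells.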
On to `Cc1onc(-c2c(Cl)cccc2Cl)c1C(=O)N[C@@H]1C(=O)N2[C@@H]1SC(C)(C)[C@@H]2C(=O)O`, for which the call was inactive. Regarding `Fc1ccccc1-c1ccccc1`, the outcome was inactive. Same read-out and setting: the result for `O=C1CCCc2ccccc21` reads “inactive”; that for `CCC(=O)CC`, “inactive”; that for `CCCCCCCC/C=C\CCCCCCCC(=O)OCCOC(=O)CCCCCCC/C=C\CCCCCCCC`, “inactive”. Same read-out and setting: the result for `Oc1cc(O)cc(O)c1` reads “inactive”.

For the molecule `Cc1ccc(C=O)cc1C`, the molecule was called inactive. The same measure, in the same setting: the result for `CCCCC(=O)O[C@]1(C(=O)CO)CC[C@H]2[C@@H]3CCC4=CC(=O)CC[C@]4(C)[C@H]3[C@@H](O)C[C@@]21C` reads “inactive”; that for `CCN(CC)CCNC(=O)c1cc(S(C)(=O)=O)ccc1OC`, “inactive”. Still for that read-out and setting: the result for `CCN(CCCc1ccccc1)CCCc1ccccc1` reads “inactive”. Still for that read-out and setting: the result for `C=CCC=CC` reads “inactive”; that for `CCCCOCCCC`, “inactive”.

In the case of `NC(=O)[C@@H]1C[C@]2(NC(=O)NC2=O)c2cc(F)ccc2O1`, the molecule was classed as inactive.

As for `CC(=O)[C@@]1(O)CC[C@H]2[C@@H]3C=C(Cl)C4=CC(=O)[C@@H]5C[C@@H]5[C@]4(C)[C@H]3CC[C@@]21C`, the molecule was classed as inactive. As to `CC(C(=O)O)c1ccc(CC2CCCC2=O)cc1` (stereo not drawn), the result was inactive. On the same count and under the same terms, the result for `Cc1ccc(C(=O)Nc2ccc(S(=O)(=O)O)c3cc(S(=O)(=O)O)cc(S(=O)(=O)O)c23)cc1NC(=O)c1cccc(NC(=O)Nc2cccc(C(=O)Nc3cc(C(=O)Nc4ccc(S(=O)(=O)O)c5cc(S(=O)(=O)O)cc(S(=O)(=O)O)c45)ccc3C)c2)c1` reads “inactive”.
